Test results as given in PubChem BioAssay (NCATS).
“And” between values parts separate entries of the source, which are not always exact repeats. Equal entries are not always repeated. Inconclusive results are not listed. The source made the active and inactive calls. Calls come from the whole dose curve; as a rule, active = well fitted curve in the direction sought with a large enough effect; inconclusive = small, poorly fitted or top-dose-only effect, or another doubt; inactive = no such curve, though single readings can be large; an effect the other way counts as inactive or inconclusive.

Tests used:
[1] = qHTS of pediatric cancer cell lines to identify multiple opportunities for drug repurposing: Primary screen for SJ-GBM2 cells (AID 1347091); note: potency is the fitted concentration of half-maximal effect
Summary of the method: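 Cell viability, CellTiter-Glo luminescence; 500-1,000 cells/well, 8- or 11-point titration, 48 h compound exposure at 37 degrees C, 5% CO2. Controls: DMSO neutral, bortezomib 2.3 µM final as positive.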

[2] = qHTS of pediatric cancer cell lines to identify multiple opportunities for drug repurposing: Primary screen for A673 cells (AID 1347092); note: nearly all actives have a fitted effect of over 45% in size; note: potency is the fitted concentration of half-maximal effect
Summary of the method: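 Cell viability of A673 measured by CellTiter-Glo ATP luminescence after 48 hours compound exposure. Dilution series spanned 0.78 nM to 46 µM (MIPE, 11-point) or 0.59 nM to 46 µM (NPC, 8-point); bortezomib 2.3 uM positive control.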

[3] = qHTS of pediatric cancer cell lines to identify multiple opportunities for drug repurposing: Primary screen for SK-N-MC cells (AID 1347093); note: potency is the fitted concentration of half-maximal effect
Summary of the method: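 Metabolically active cells were quantified by ATP-dependent luminescence (CellTiter-Glo, 15 min at room temperature) following 48 h treatment. Cells had been plated at 500-1,000 per well and settled for 5 h beforehand.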

[4] = qHTS of pediatric cancer cell lines to identify multiple opportunities for drug repurposing: Primary screen for BT-37 cells (AID 1347094); note: potency is the fitted concentration of half-maximal effect
Summary of the method: (§1)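 ATP-based luminescence (CellTiter-Glo) quantifies viability after a 48-hour exposure. Compounds are dosed across 8 or 11 final concentrations; DMSO and 2.3 µM bortezomib serve as controls.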

[5] = qHTS of pediatric cancer cell lines to identify multiple opportunities for drug repurposing: Primary screen for NB-EBc1 cells (AID 1347095); note: potency is the fitted concentration of half-maximal effect
Summary of the method: as §1

[6] = qHTS of pediatric cancer cell lines to identify multiple opportunities for drug repurposing: Primary screen for Saos-2 cells (AID 1347097); note: nearly all actives have a fitted effect of over 40% in size; note: potency is the fitted concentration of half-maximal effect
Summary of the method: as §1

[7] = qHTS of pediatric cancer cell lines to identify multiple opportunities for drug repurposing: Primary screen for SK-N-SH cells (AID 1347098); note: nearly all actives have a fitted effect of over 65% in size; note: potency is the fitted concentration of half-maximal effect
Summary of the method: (§2)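 Cells (500-1,000/well) rested 5 h, then received compounds for 48 h; metabolically active cells were measured by CellTiter-Glo luminescence. Final concentrations spanned up to 46 µM (MIPE, 11-point) or 0.59 nM-46 µM (NPC, 8-point) in primary screens, 11-point in follow-ups.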

[8] = qHTS of pediatric cancer cell lines to identify multiple opportunities for drug repurposing: Primary screen for NB1643 cells (AID 1347099); note: nearly all actives have a fitted effect of over 50% in size; note: potency is the fitted concentration of half-maximal effect
Summary of the method: as §1

[9] = qHTS of pediatric cancer cell lines to identify multiple opportunities for drug repurposing: Primary screen for LAN-5 cells (AID 1347100); note: potency is the fitted concentration of half-maximal effect
Summary of the method: as §2

[10] = qHTS of pediatric cancer cell lines to identify multiple opportunities for drug repurposing: Primary screen for BT-12 cells (AID 1347101); note: nearly all actives have a fitted effect of over 25% in size; note: potency is the fitted concentration of half-maximal effect
Summary of the method: as §2

[11] = qHTS of pediatric cancer cell lines to identify multiple opportunities for drug repurposing: Primary screen for Rh18 cells (AID 1347102); note: nearly all actives have a fitted effect of over 65% in size; note: potency is the fitted concentration of half-maximal effect
Summary of the method: as §2

[12] = qHTS of pediatric cancer cell lines to identify multiple opportunities for drug repurposing: Primary screen for OHS-50 cells (AID 1347103); note: nearly all actives have a fitted effect of over 40% in size; note: potency is the fitted concentration of half-maximal effect
Summary of the method: as §2

[13] = qHTS of pediatric cancer cell lines to identify multiple opportunities for drug repurposing: Primary screen for RD cells (AID 1347104); note: nearly all actives have a fitted effect of over 55% in size; note: potency is the fitted concentration of half-maximal effect
Summary of the method: as §1

[14] = qHTS of pediatric cancer cell lines to identify multiple opportunities for drug repurposing: Primary screen for MG 63 (6-TG R) cells (AID 1347105); note: nearly all actives have a fitted effect of over 50% in size; note: potency is the fitted concentration of half-maximal effect
Summary of the method: as §1

[15] = qHTS of pediatric cancer cell lines to identify multiple opportunities for drug repurposing: Primary screen for Rh30 cells (AID 1347107); note: nearly all actives have a fitted effect of over 75% in size; note: potency is the fitted concentration of half-maximal effect
Summary of the method: as §2

[16] = qHTS of pediatric cancer cell lines to identify multiple opportunities for drug repurposing: Primary screen for Rh41 cells (AID 1347108); note: nearly all actives have a fitted effect of over 70% in size; note: potency is the fitted concentration of half-maximal effect
Summary of the method: as §1

[17] = qHTS of pediatric cancer cell lines to identify multiple opportunities for drug repurposing: Confirmatory screen for A673 cells (AID 1347110);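 note: cells exposed to compound for 48 h before the viability read; nearly all actives have a fitted effect of over 65% in size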; note: potency is the fitted concentration of half-maximal effect
Summary of the method: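 Viability was read as ATP luminescence (CellTiter-Glo) after 48 h of compound exposure at 37 C in A673 cells seeded at 500-1,000/well. Titrations reached 46 uM final, with 11 points in the confirmatory screen. Concentration-response curves were fitted directly.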

[18] = qHTS of pediatric cancer cell lines to identify multiple opportunities for drug repurposing: Primary screen for U-2 OS cells (AID 1347096); note: nearly all actives have a fitted effect of over 50% in size
Summary of the method: as §2

[19] = qHTS of pediatric cancer cell lines to identify multiple opportunities for drug repurposing: Primary screen for control Hh wild type fibroblast cells (AID 1347106);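 note: series mostly up to about 46 µM; a drop in luminescence marks cytotoxicity and a rise apparent proliferation; nearly all actives have a fitted effect of over 55% in size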
Summary of the method: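 Cells (500-1,000/well) in growth media were settled 5 h at 37 degrees C, then given compounds for 48 h. Viability was read as CellTiter-Glo luminescence. Primary runs used MIPE at 11 points (0.78 nM-46 µM) and NPC at 8 points (0.59 nM-46 µM); follow-ups used 11 points.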

[20] = qHTS of pediatric cancer cell lines to identify multiple opportunities for drug repurposing: Confirmatory screen for NB1643 cells (AID 1347109); note: nearly all actives have a fitted effect of over 45% in size; note: potency is the fitted concentration of half-maximal effect
Summary of the method: as §2

Measured: Potency

Cc1c(CN2CCN(C(=O)C(C)C)CC2)sc2c(N3CCOCC3)nc(-c3cnc(N)nc3)nc12
active: [1] 132 nM | [2] 469 nM | [3] 23.5 nM | [4] 485 nM | [5] 118 nM | [6] 332 nM | [7] 961 nM | [8] 6620 nM | [9] 662 nM | [10] 685 nM | [11] 264 nM | [12] 34.3 nM | [13] 935 nM | [14] 118 nM | [15] 1870 nM | [16] 235 nM | [17] 1470 nM

C[C@H](NC(=O)Cc1cc(F)cc(F)c1)C(=O)N[C@@H]1C(=O)N(C)c2ccccc2-c2ccccc21
inactive: [1] | [5] | [18] | [9] | [10] | [11] | [19] | [15]
active: [2] 7430 nM | [3] 5260 nM | [7] 12100 nM | [8] 6620 nM | [13] 16600 nM | [14] 11800 nM | [16] 14800 nM

COc1ccc(-c2ccc3c(N4CCOCC4)nc(N4C[C@@H](C)O[C@@H](C)C4)nc3n2)cc1CO
inactive: [8] | [15]
active: [1] 296 nM | [2] 11800 nM | [3] 93.5 nM | [4] 1370 nM | [5] 1480 nM | [12] 217 nM | [14] 187 nM | [16] 743 nM | [17] 293 nM

CCN(CC)CCCC(C)Nc1ccnc2cc(Cl)ccc12 (centres undefined)
active: [2] 2960 nM | [3] 37.2 nM | [8] 1480 nM | [10] 3430 nM | [12] 8630 nM | [13] 13 µM and 6.62 µM | [14] 11800 nM
inactive: [1] | [5] | [18] | [11] | [19] | [15] | [16] | [20] | [17]

NC(=O)c1ccc(-c2nc(-c3ccc4c(c3)OCO4)c(-c3ccccn3)[nH]2)cc1
inactive: [1] | [2] | [3] | [5] | [18] | [6] | [7] | [8] | [9] | [10] | [11] | [12] | [13] | [14] | [19] | [15] | [16]

Fc1ccc(Cl)cc1-c1nc(Nc2ccncc2)c2nccnc2n1
inactive: [1] | [2] | [3] | [5] | [18] | [7] | [8] | [9] | [10] | [11] | [12] | [13] | [14] | [19] | [15] | [16]

Cc1[nH]c(=O)c(C#N)cc1-c1ccncc1
inactive: [1] | [2] | [4] | [5] | [18] | [6] | [7] | [9] | [10] | [11] | [12] | [13] | [14] | [19] | [15] | [16]

O=NN(CCCl)C(=O)NCCCl
active: [17] 16500 nM
inactive: [1] | [2] | [3] | [4] | [18] | [6] | [7] | [8] | [9] | [10] | [11] | [12] | [13] | [14] | [19] | [15] | [16] | [20]

CCCn1c(=O)c2[nH]c(C34CC5CC3C[C@@H](C5)C4)nc2n(CCC)c1=O
active: [1] 16600 nM | [2] 18700 nM | [3] 10500 nM
inactive: [4] | [18] | [7] | [10] | [19]

CCC(C)N(C)C(=O)c1cc2ccccc2c(-c2ccccc2Cl)n1 (centres undefined)
inactive: [1] | [2] | [3] | [4] | [5] | [18] | [9] | [11] | [13] | [14] | [19] | [15]

Cn1cnc2c(F)c(Nc3ccc(Br)cc3Cl)c(C(=O)NOCCO)cc21
active: [2] 2350 nM | [3] 2640 nM | [8] 9350 nM | [16] 14800 nM
inactive: [1] | [12] | [19] | [17]

COc1ccc(CC2=NN3C([C@@H](CCc4ccccc4)[C@@H](C)O)=NC(C)C3C(=O)N2)cc1OC (some centres undefined)
inactive: [1] | [2] | [4] | [5] | [18] | [6] | [9] | [10] | [11] | [12] | [13] | [14] | [19]

CCOc1cc(N2CCC(O)CC2)ccc1Nc1ncc2c(n1)N(C)c1ccccc1C(=O)N2C
inactive: [19]
active: [1] 132 nM | [2] 4.7 nM | [3] 332 nM | [4] 54.4 nM | [5] 833 nM | [6] 118 nM | [7] 4290 nM | [9] 93.5 nM | [10] 86.3 nM | [12] 43.2 nM | [13] 148 nM | [14] 3720 nM | [16] 2960 nM | [20] 16500 nM | [17] 46.5 nM

O=C(C1CC1)N1CC[C@@H](Cn2c(-c3ccc(-c4ccc5occc5c4)cc3)nc3cnccc32)C1
active: [1] 8330 nM | [3] 18700 nM | [5] 13200 nM
inactive: [2] | [18] | [6] | [7] | [8] | [11] | [12] | [13] | [14] | [19] | [15] | [16]

COc1ccc2c3n(c(=NC(=O)c4cccnc4)nc2c1OC)CCN3
active: [1] 18700 nM | [2] 743 nM | [3] 372 nM | [5] 18700 nM | [6] 1180 nM | [7] 961 nM | [8] 4180 nM | [9] 14800 nM | [12] 968 nM | [13] 1870 nM | [14] 2350 nM | [16] 935 nM
inactive: [10] | [19] | [15]
